Laboratory results: PubChem BioAssay AID1159580 (chemical genetic matrix, 2015)
The whole screen tested about 5,500 compounds, of which about 2,000 (36%) were called active. Another 18% or so got no clear call; they are omitted. The list shows a part of the results. Values without a mark were called inactive. Cut-off read from the data, not from the text of the source: active = normalized growth mostly below about 0.91 (no sharp cut-off); inconclusive = no clear call, values can overlap the other calls; inactive = mostly above about 0.92.

Assay: chemical genetic growth profiling, strain panel (AID 1159580);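 note: tested at 20 µM; growth read once vehicle control cultures reached saturation at 30 °C; 1 = growth at the plate median or of vehicle wells; lower values mean less growth of the strain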
Conditions: growth OD
[1] = S. cerevisiae deletion strains, locus YBR021W, strain FUR4, stronger effect = lower value
[2] = S. cerevisiae deletion strains, locus YBR229C, strain ROT2, stronger effect = lower value
[3] = S. cerevisiae deletion strains, locus YCL029C, strain bik1, stronger effect = lower value
[4] = S. cerevisiae deletion strains, locus YDL035C, strain GPR1, stronger effect = lower value
[5] = S. cerevisiae deletion strains, locus YDL074C, strain BRE1, stronger effect = lower value
[6] = S. cerevisiae deletion strains, locus YDL101C, strain DUN1, stronger effect = lower value
[7] = S. cerevisiae deletion strains, locus YDL134C, strain PPH21, stronger effect = lower value
[8] = S. cerevisiae deletion strains, locus YDL185W, strain tfp1, stronger effect = lower value
[9] = S. cerevisiae deletion strains, locus YDL192W, strain arf1, stronger effect = lower value
[10] = S. cerevisiae deletion strains, locus YDR101C, strain arx1, stronger effect = lower value
[11] = S. cerevisiae deletion strains, locus YDR162C, strain NBP2, stronger effect = lower value
[12] = S. cerevisiae deletion strains, locus YDR318W, strain mcm21, stronger effect = lower value
[13] = S. cerevisiae deletion strains, locus YDR388W, stronger effect = lower value
[14] = S. cerevisiae deletion strains, locus YDR502C, strain sam2, stronger effect = lower value
[15] = S. cerevisiae deletion strains, locus YEL061C, strain CIN8, stronger effect = lower value
[16] = S. cerevisiae deletion strains, locus YER110C, stronger effect = lower value
[17] = S. cerevisiae deletion strains, locus YER155C, strain BEM2, stronger effect = lower value
[18] = S. cerevisiae deletion strains, locus YER167W, strain BCK2, stronger effect = lower value
[19] = S. cerevisiae deletion strains, locus YGL078C, strain dbp3, stronger effect = lower value
[20] = S. cerevisiae deletion strains, locus YGL086W, strain mad1, stronger effect = lower value
[21] = S. cerevisiae deletion strains, locus YGL248W, strain PDE1, stronger effect = lower value
[22] = S. cerevisiae deletion strains, locus YGR135W, strain pre9, stronger effect = lower value
[23] = S. cerevisiae deletion strains, locus YGR252W, strain gcn5, stronger effect = lower value
[24] = S. cerevisiae deletion strains, locus YHR030C, strain SLT2, stronger effect = lower value
[25] = S. cerevisiae deletion strains, locus YHR079C, strain IRE1 (second series), stronger effect = lower value
[26] = S. cerevisiae deletion strains, locus YHR094C, strain hxt1, stronger effect = lower value
[27] = S. cerevisiae deletion strains, locus YHR129C, strain ARP1, stronger effect = lower value
[28] = S. cerevisiae deletion strains, locus YHR200W, strain rpn10, stronger effect = lower value
[29] = S. cerevisiae deletion strains, locus YIL066C, strain RNR3, stronger effect = lower value
[30] = S. cerevisiae deletion strains, locus YIL073C, strain SPO22, stronger effect = lower value
[31] = S. cerevisiae deletion strains, locus YIL125W, strain kgd1, stronger effect = lower value
[32] = S. cerevisiae deletion strains, locus YIR030C, strain dcg1, stronger effect = lower value
[33] = S. cerevisiae deletion strains, locus YJL095W, strain BCK1, stronger effect = lower value
[34] = S. cerevisiae deletion strains, locus YJL134W, strain LCB3, stronger effect = lower value
[35] = S. cerevisiae deletion strains, locus YJL168C, strain set2, stronger effect = lower value
[36] = S. cerevisiae deletion strains, locus YJL187C, strain SWE1 (second series), stronger effect = lower value
[37] = S. cerevisiae deletion strains, locus YJR043C, strain POL32, stronger effect = lower value
[38] = S. cerevisiae deletion strains, locus YKL009W, strain mrt4, stronger effect = lower value
[39] = S. cerevisiae deletion strains, locus YKL068W, stronger effect = lower value
[40] = S. cerevisiae deletion strains, locus YKL085W, strain MDH1 (second series), stronger effect = lower value
[41] = S. cerevisiae deletion strains, locus YKL085W, strain MDH1, stronger effect = lower value
[42] = S. cerevisiae deletion strains, locus YKR001C, strain vps1, stronger effect = lower value
[43] = S. cerevisiae deletion strains, locus YLR039C, strain RIC1, stronger effect = lower value
[44] = S. cerevisiae deletion strains, locus YLR058C, strain SHM2, stronger effect = lower value
[45] = S. cerevisiae deletion strains, locus YLR102C, strain apc9, stronger effect = lower value
[46] = S. cerevisiae deletion strains, locus YLR262C, strain YPT6, stronger effect = lower value
[47] = S. cerevisiae deletion strains, locus YLR268W, strain sec22, stronger effect = lower value
[48] = S. cerevisiae deletion strains, locus YLR330W, strain CHS5, stronger effect = lower value
[49] = S. cerevisiae deletion strains, locus YLR342W, strain FKS1 (second series), stronger effect = lower value
[50] = S. cerevisiae deletion strains, locus YLR371W, strain rom2, stronger effect = lower value
[51] = S. cerevisiae deletion strains, locus YLR418C, strain cdc73, stronger effect = lower value
[52] = S. cerevisiae deletion strains, locus YML016C, strain PPZ1, stronger effect = lower value
[53] = S. cerevisiae deletion strains, locus YML032C, strain rad52, stronger effect = lower value
[54] = S. cerevisiae deletion strains, locus YML124C, strain tub3, stronger effect = lower value
[55] = S. cerevisiae deletion strains, locus YMR078C, strain ctf18, stronger effect = lower value
[56] = S. cerevisiae deletion strains, locus YMR223W, strain ubp8, stronger effect = lower value
[57] = S. cerevisiae deletion strains, locus YMR307W, strain GAS1, stronger effect = lower value
[58] = S. cerevisiae deletion strains, locus YNL067W, strain RPL9B, stronger effect = lower value
[59] = S. cerevisiae deletion strains, locus YNL233W, strain BNI4, stronger effect = lower value
[60] = S. cerevisiae deletion strains, locus YNL250W, strain rad50, stronger effect = lower value
[61] = S. cerevisiae deletion strains, locus YNL271C, strain bni1, stronger effect = lower value
[62] = S. cerevisiae deletion strains, locus YNL298W, strain CLA4, stronger effect = lower value
[63] = S. cerevisiae deletion strains, locus YNL307C, strain MCK1, stronger effect = lower value
[64] = S. cerevisiae deletion strains, locus YNR052C, strain pop2, stronger effect = lower value
[65] = S. cerevisiae deletion strains, locus YOL012C, strain htz1
[66] = S. cerevisiae deletion strains, locus YOL147C, strain pex11, stronger effect = lower value
[67] = S. cerevisiae deletion strains, locus YOR061W, strain CKA2, stronger effect = lower value
[68] = S. cerevisiae deletion strains, locus YOR069W, strain VPS5, stronger effect = lower value
[69] = S. cerevisiae deletion strains, locus YOR136W, strain idh2, stronger effect = lower value
[70] = S. cerevisiae deletion strains, locus YOR144C, strain elg1, stronger effect = lower value
[71] = S. cerevisiae deletion strains, locus YOR184W, strain ser1, stronger effect = lower value
[72] = S. cerevisiae deletion strains, locus YOR316C, strain cot1, stronger effect = lower value
[73] = S. cerevisiae deletion strains, locus YPL055C, strain LGE1, stronger effect = lower value
[74] = S. cerevisiae deletion strains, locus YPR119W, strain clb2, stronger effect = lower value
[75] = S. cerevisiae deletion strains, locus YPR141C, strain kar3, stronger effect = lower value
[76] = S. cerevisiae deletion strains, locus YPR163C, strain tif3, stronger effect = lower value
[77] = S. cerevisiae deletion strains, locus YPR167C, strain met16, stronger effect = lower value
[78] = S. cerevisiae deletion strains, strain wtn01, stronger effect = lower value

SMILES: COc1ccc(-c2coc3c(OC)c(OC)ccc3c2=O)cc1
- normalized growth [1]: 0.728 (active)
- normalized growth [2]: 0.996
- normalized growth [3]: 0.998
- normalized growth [4]: 0.963
- normalized growth [5]: 0.917
- normalized growth [6]: 0.969
- normalized growth [7]: 0.924
- normalized growth [8]: 1.01
- normalized growth [9]: 0.997
- normalized growth [10]: 0.985
- normalized growth [11]: 0.875
- normalized growth [12]: 0.988
- normalized growth [13]: 1
- normalized growth [14]: 0.986
- normalized growth [15]: 0.986
- normalized growth [16]: 1.01
- normalized growth [17]: 0.988
- normalized growth [18]: 0.974
- normalized growth [19]: 1
- normalized growth [20]: 0.958
- normalized growth [21]: 0.957
- normalized growth [22]: 0.968
- normalized growth (S. cerevisiae deletion strains, locus YGR229C, strain SMI1, stronger effect = lower value): 0.787 (active)
- normalized growth [23]: 0.82
- normalized growth [24]: 0.984
- normalized growth [25]: 1.01
- normalized growth [26]: 1.01
- normalized growth [27]: 0.983
- normalized growth [28]: 1.01
- normalized growth [29]: 0.925
- normalized growth [30]: 0.99
- normalized growth [31]: 1
- normalized growth [32]: 0.998
- normalized growth [33]: 0.838
- normalized growth [34]: 0.995
- normalized growth [35]: 1.01
- normalized growth [36]: 0.957
- normalized growth [37]: 0.899
- normalized growth (S. cerevisiae deletion strains, locus YJR075W, strain HOC1, stronger effect = lower value): 0.95
- normalized growth [38]: 0.988
- normalized growth [39]: 1
- normalized growth [40]: 0.994
- normalized growth [41]: 0.994
- normalized growth [42]: 0.948
- normalized growth [43]: 0.907
- normalized growth [44]: 0.974
- normalized growth [45]: 1.01
- normalized growth [46]: 0.906
- normalized growth [47]: 0.953
- normalized growth [48]: 0.972
- normalized growth [49]: 0.912
- normalized growth [50]: 1.01
- normalized growth [51]: 0.879
- normalized growth [52]: 0.993
- normalized growth [53]: 0.995
- normalized growth [54]: 0.997
- normalized growth [55]: 1.02
- normalized growth [56]: 1.01
- normalized growth (S. cerevisiae deletion strains, locus YMR263W, strain SAP30, stronger effect = lower value): 0.931
- normalized growth [57]: 0.834
- normalized growth [58]: 0.941
- normalized growth (S. cerevisiae deletion strains, locus YNL128W, strain TEP1, stronger effect = lower value): 0.973
- normalized growth (S. cerevisiae deletion strains, locus YNL153C, strain GIM3, stronger effect = lower value): 0.955
- normalized growth [59]: 0.884
- normalized growth [60]: 1.03
- normalized growth [61]: 0.997
- normalized growth [62]: 0.997
- normalized growth [63]: 0.96
- normalized growth (S. cerevisiae deletion strains, locus YNL322C, strain KRE1, stronger effect = lower value): 0.98
- normalized growth [64]: 1.01
- normalized growth [65]: 1.11
- normalized growth [66]: 0.989
- normalized growth [67]: 0.995
- normalized growth [68]: 0.998
- normalized growth [69]: 1
- normalized growth [70]: 0.994
- normalized growth [71]: 0.917
- normalized growth [72]: 1
- normalized growth [73]: 0.888
- normalized growth [74]: 1.02
- normalized growth [75]: 1
- normalized growth [76]: 0.999
- normalized growth [77]: 1
- normalized growth [78]: 0.988

SMILES: COc1ccc(-c2coc3c(OC)c(O)ccc3c2=O)cc1
- normalized growth [1]: 0.951
- normalized growth [2]: 0.92
- normalized growth [3]: 0.97
- normalized growth [4]: 0.935
- normalized growth [5]: 0.9
- normalized growth [6]: 0.928
- normalized growth [7]: 0.888 (active)
- normalized growth [8]: 0.949
- normalized growth [9]: 0.931
- normalized growth [10]: 0.944
- normalized growth [11]: 0.792 (active)
- normalized growth [12]: 0.951
- normalized growth [13]: 0.965
- normalized growth [14]: 0.953
- normalized growth [15]: 0.958
- normalized growth [16]: 0.953
- normalized growth [17]: 0.997
- normalized growth [18]: 0.956
- normalized growth [19]: 0.961
- normalized growth [20]: 0.929 (active)
- normalized growth [21]: 0.927
- normalized growth [22]: 0.931
- normalized growth [23]: 0.826
- normalized growth [24]: 0.976
- normalized growth [25]: 0.946
- normalized growth [26]: 0.952
- normalized growth [27]: 0.96
- normalized growth [28]: 0.936
- normalized growth [29]: 0.882
- normalized growth [30]: 0.884
- normalized growth [31]: 0.967
- normalized growth [32]: 0.962
- normalized growth [33]: 0.813
- normalized growth [34]: 0.968
- normalized growth [35]: 0.963
- normalized growth [36]: 0.916
- normalized growth [37]: 0.914
- normalized growth [38]: 0.928
- normalized growth [39]: 0.946
- normalized growth [40]: 0.944
- normalized growth [41]: 0.944
- normalized growth (S. cerevisiae deletion strains, locus YKL190W, strain CNB1, stronger effect = lower value): 0.958
- normalized growth [42]: 0.896 (active)
- normalized growth [43]: 0.861
- normalized growth [44]: 0.931
- normalized growth [45]: 0.965
- normalized growth [46]: 0.86
- normalized growth [47]: 0.942
- normalized growth [48]: 0.953
- normalized growth [49]: 0.86
- normalized growth [50]: 0.969
- normalized growth [51]: 0.808 (active)
- normalized growth [52]: 0.963
- normalized growth [53]: 0.958
- normalized growth [54]: 0.952
- normalized growth [55]: 0.95
- normalized growth [56]: 0.943
- normalized growth [57]: 0.769
- normalized growth [58]: 0.918
- normalized growth [59]: 0.892
- normalized growth [60]: 0.968
- normalized growth [61]: 0.945
- normalized growth [62]: 0.94
- normalized growth [63]: 0.896 (active)
- normalized growth [64]: 0.964
- normalized growth (S. cerevisiae deletion strains, locus YOL006C, strain TOP1, stronger effect = lower value): 0.742
- normalized growth [65]: 0.945
- normalized growth [66]: 0.966
- normalized growth [67]: 0.933
- normalized growth [68]: 0.969
- normalized growth [69]: 0.98
- normalized growth [70]: 0.966
- normalized growth [71]: 0.876
- normalized growth [72]: 0.961
- normalized growth [73]: 0.86
- normalized growth [74]: 0.977
- normalized growth [75]: 0.955
- normalized growth [76]: 0.931
- normalized growth [77]: 0.954
- normalized growth [78]: 0.962
- normalized growth (S. cerevisiae strains, strain wild type, stronger effect = lower value): 0.95
